Measurements as given in the supplement of paper PMC13380429.
Unmarked numbers belong to inactive results.

Test system: Vero E6 infected with SARS-CoV-2
Test: inhibition of SARS-CoV-2 cytopathic effect; higher = more antiviral protection, active = above 15
Details: 48 h

| SMILES | inhibition of SARS-CoV-2 cytopathic effect (1 nM) | inhibition of SARS-CoV-2 cytopathic effect (8.33 nM) | inhibition of SARS-CoV-2 cytopathic effect (100 nM) | inhibition of SARS-CoV-2 cytopathic effect (833.33 nM) | inhibition of SARS-CoV-2 cytopathic effect (10000 nM) |
| --- | --- | --- | --- | --- | --- |
| CC(C)C[C@H](NC(=O)CNC(=O)c1cc(Cl)ccc1Cl)B1OC(=O)C(CC(=O)O)(CC(=O)O)O1 [ixazomib-citrate] | 2.06% | 1.34% | 22.3% (active) | 29% (active) | 20.8% (active) |
| CN1CCCC(n2nc(Cc3ccc(Cl)cc3)c3ccccc3c2=O)CC1 (stereo not given) [azelastine] | -1.24% | -0.03% | -3.43% | -2.95% | -3.03% |
| CC(=O)Oc1cc2c(s1)CCN(C(C(=O)C1CC1)c1ccccc1F)C2 (stereo not given) [prasugrel] | 2.32% | 1.62% | 0.43% | 2.1% | -0.82% |
| C[C@@H](O)[C@H]1C(=O)N2C(C(=O)O)=C([C@H]3CCCO3)S[C@H]12 [faropenem] | -0.32% | -0.11% | 1.66% | 0.92% | 1.61% |
| Clc1ccc(COC(Cn2ccnc2)c2ccc(Cl)cc2Cl)c(Cl)c1 (stereo not given) [miconazole] | -1.92% | 0.22% | -0.38% | 0.7% | -4.16% |
| CN1CCC2=C(C1)C(c1ccccc1)c1ccccc12 (stereo not given) [phenindamine] | -1.14% | -0.54% | 0.73% | 2.57% | 1.5% |
| Cc1cc(F)c(Nc2ncnc3cc(OCc4ccccc4)ccc23)cc1O | -3.67% | -0.24% | -1.17% | -2.03% | -1.32% |
| C[C@H](CCC(=O)O)[C@H]1CC[C@H]2[C@@H]3CC[C@@H]4C[C@H](O)CC[C@]4(C)[C@H]3C[C@H](O)[C@]12C [deoxycholic-acid] | -0.18% | 0.25% | -1.84% | -1.15% | -0.42% |
| CCC(C)(C)C(=O)C(=O)N1CCC[C@H]1C(=O)OCCCc1cccnc1 | 0.46% | 0.86% | 1.28% | -0.32% | 1.17% |
| C[C@H]1CCc2c(cc(Br)c(F)c2Br)N1C=O | -0.42% | -1.13% | -1.55% | -0.53% | -1.25% |
| CN[C@@H]1[C@@H](O)[C@@H](O[C@@H]2[C@@H](O)[C@H](O[C@H]3OC(CN)=CC[C@H]3N)[C@@H](N)C[C@H]2N)OC[C@]1(C)O [Sisomicin (sulfate)] | 0.02% | 0.45% | 0.885% | -0.63% | -0.58% |
| CCn1c(-c2nonc2N)nc2cncc(CNC3CCNCC3)c21 | 0.63% | -1.43% | -0.75% | -2.49% | -3.57% |
| CN[C@@H](C)[C@H](O)c1ccccc1 [ephedrine] | -1.32% | -0.23% | 1.57% | 3.01% | -0.52% |
| CCCCCCCCc1ccc(-c2ccc(C(=O)O)cc2)cc1 | -0.05% | 1.54% | 1.52% | 3.77% | 1.83% |
| CC(C)NCC(O)c1ccccc1Cl (stereo not given) [clorprenaline] | 2.05% | 1% | 0.74% | 1.39% | -1.17% |
| O=C1CN(/N=C/c2ccc([N+](=O)[O-])o2)C(=O)N1 [nitrofurantoin] | -0.06% | -0.32% | 0.43% | 0.55% | 1.5% |
| CC(=O)Oc1c(C)cc(OCC(O)CNC(C)C)c(C)c1C (stereo not given) [metipranolol] | -0.83% | 0.56% | 0.06% | -1.66% | -3.06% |
| N[C@@H](Cc1ccc(O)cc1)C(=O)NCC(=O)NCC(=O)O | 1.38% | 0.88% | 1.16% | 1.07% | 0.4% |
| CC(C(=O)O)c1ccc(N2Cc3ccccc3C2=O)cc1 (stereo not given) [indoprofen] | 0.91% | 0.93% | 0.86% | 1.21% | 0.49% |
| Cn1nc(C(C)(C)C)cc1C(=O)N[C@@H](Cc1cccc(Cl)c1)C(=O)NCC#N [cathepsin-inhibitor-1] | 0.51% | 1.86% | -0.47% | -5.37% | -1.36% |

| SMILES | inhibition of SARS-CoV-2 cytopathic effect (1 nM) | inhibition of SARS-CoV-2 cytopathic effect (8.33 nM) | inhibition of SARS-CoV-2 cytopathic effect (100 nM) | inhibition of SARS-CoV-2 cytopathic effect (833.33 nM) | inhibition of SARS-CoV-2 cytopathic effect (10000 nM) |
| --- | --- | --- | --- | --- | --- |
| OCCC#Cc1nc(-c2ccc(F)cc2)c(-c2ccncc2)n1CCCc1ccccc1 | 2.21% | -1.75% | -1.41% | 0.51% | 2.27% |
| O=C1NC(=O)/C(=C/c2ccc(-c3ccc(F)cc3O)o2)S1 | -0.52% | -0.98% | -0.46% | -1.39% | -0.94% |
| N#CC(c1ccccc1)(c1ccccc1)c1ccccc1Cl | 2.09% | 1.23% | 3.05% | 3.49% | 3.88% |
| N#Cc1ccc(Cn2cncc2CN2CCN(c3cccc(Cl)c3)C(=O)C2)cc1 | 3.21% | 3.01% | 0.11% | -2.48% | -1.12% |
| NCCCCCC(=O)O [aminocaproic-acid] | -7.62% | -2.22% | 1.68% | 1.01% | -2.29% |
| CC(C)(F)C[C@H](N[C@@H](c1ccc(-c2ccc(S(C)(=O)=O)cc2)cc1)C(F)(F)F)C(=O)NC1(C#N)CC1 [odanacatib] | -3.88% | -4.52% | -3.49% | -1.8% | 0.04% |
| C1CCC(/N=C(\NC23CC4CC(CC(C4)C2)C3)N2CCOCC2)CC1 | 7.27% | 1.31% | 1.69% | 4.84% | -3.64% |
| Cc1cccc(NC(=O)N[C@@H]2N=C(c3ccccc3)c3ccccc3N(C)C2=O)c1 | -0.47% | 1.7% | 0.28% | 0.31% | 0.03% |
| Fc1ccccc1-c1nc2ccn(Cc3ccc(-c4ccc(C(F)(F)F)cc4C(F)(F)F)nn3)cc-2n1 [tegobuvir] | 0.53% | 2.58% | 3.4% | 1.35% | -1.75% |
| CCOC(=O)[C@@H](N)Cc1ccc(-c2cc(O[C@H](c3ccc(Cl)cc3-n3ccc(C)n3)C(F)(F)F)nc(N)n2)cc1 [telotristat-ethyl] | -0.32% | 2.88% | -1.08% | 4.77% | 2.26% |
| C[C@]12CC[C@H](O)C[C@H]1CC[C@@H]1[C@@H]2CC[C@]2(C)[C@@](O)(c3ccoc3)CC[C@]12O [rostafuroxine] | 3.43% | -0.48% | 1.69% | -1.79% | -1.77% |
| N[C@H]1C(O)O[C@H](CO)[C@@H](O)[C@@H]1O (mixture of isomers) [glucosamine] | 3.44% | 0.07% | 2.73% | 0.81% | 1.42% |
| C=C(c1ccccc1OCc1cccc(Cl)c1)n1ccnc1 [croconazole] | -1.55% | -2.51% | 0.21% | 2.28% | -1.36% |
| CCNC(=O)N1CCN(CCCC(c2ccc(F)cc2)c2ccc(F)cc2)CC1 [amperozide] | -5.99% | -8.04% | -8.94% | -7.67% | -9.06% |
| NCC(=O)N[C@@H](CCC(N)=O)C(=O)O | 0.35% | -1.25% | -2.03% | 2.57% | -2.42% |
| COc1cn(-c2ccc(-n3cccn3)cc2F)nc(-c2ccnn2-c2ccccc2)c1=O | 1.53% | 3.16% | 0.79% | 2.26% | 0.75% |
| Clc1ccc(C(OCCN2CCCCC2)c2ccccc2)cc1 (stereo not given) [cloperastine] | -0.8% | -0.73% | 0.64% | -3.95% | -8.21% |
| Cn1cnc2c1c(=O)[nH]c(=O)n2C [theobromine] | -1.8% | 1.86% | 1.32% | 1.3% | -1.36% |
| COCCOC(=O)C1=C(C)NC(C)=C(C(=O)OC/C=C/c2ccccc2)C1c1cccc([N+](=O)[O-])c1 (stereo not given) [cilnidipine] | -1.01% | -0.52% | 0.89% | 0.38% | 7.9% |
| O=C(/C=C/c1cccc(F)c1)NC1CC1 [cinflumide] | 2.05% | 3.3% | 0.17% | 2.25% | 8.23% |
